Reference: PubChem BioAssay AID1851 (National Center for Advancing Translational Sciences (NCATS), 2009)
“And” between values parts separate entries of the source, which are not always exact repeats. Equal entries are not always repeated. Among all 16,000 compounds or so, about 5,800 (36%) were called active. Another 23% or so got no clear call; they are omitted. Some of the results follow. Values without a mark were called inactive. The call rests on the fitted dose curve; in most records, active means well fitted curve in the direction sought with a large enough effect; inconclusive means small, poorly fitted or top-dose-only effect, or effect the other way; inactive means no such curve, though single readings can be large or run the other way.

Each compound was assayed against Cytochrome P450 2C19 (Homo sapiens) (UniProt P33261) (assay: Cytochrome panel assay with activity outcomes). Conditions: recombinant CYP, pro-luciferin dealkylation, luminescence, p450-cyp2c19; series mostly up to 57.1 µM.
Chain of Cytochrome P450 2C19 (Homo sapiens) (P33261 whole entry, looked up): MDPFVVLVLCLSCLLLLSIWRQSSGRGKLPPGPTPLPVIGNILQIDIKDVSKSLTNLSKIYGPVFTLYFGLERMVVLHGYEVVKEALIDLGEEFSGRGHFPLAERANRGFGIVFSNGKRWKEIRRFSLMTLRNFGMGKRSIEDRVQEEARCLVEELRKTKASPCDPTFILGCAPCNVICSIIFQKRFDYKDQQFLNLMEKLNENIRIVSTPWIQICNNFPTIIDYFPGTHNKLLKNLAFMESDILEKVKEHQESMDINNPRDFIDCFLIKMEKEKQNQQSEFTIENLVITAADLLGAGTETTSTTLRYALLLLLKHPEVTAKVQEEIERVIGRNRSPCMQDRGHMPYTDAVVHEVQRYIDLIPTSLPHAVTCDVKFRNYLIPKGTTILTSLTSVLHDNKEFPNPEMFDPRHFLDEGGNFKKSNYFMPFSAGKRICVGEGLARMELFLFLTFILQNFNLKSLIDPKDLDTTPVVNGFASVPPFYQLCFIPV
On the % scale 0 is the no-effect control and ±100 the full control effect.

| Structure (SMILES) | activity, negative = inhibition | AC50 |
| --- | --- | --- |
| Cc1ccc(C(=O)N/C(=C/C=C/c2ccccc2)C(=O)NCc2ccco2)cc1 | – | 2240 nM (active) |
| CCNc1ncc2nc(-c3cc(F)cc(F)c3)c(=O)n(-c3ccc(OC)cc3)c2n1 | – | inactive |
| CCn1c(-c2ccc(N(C)C)cc2)nc2ccccc21 | – | 39800 nM (active) |
| O=C(Nc1ccccc1)N(Cc1ccccc1)CC(O)C(F)(F)F (stereo not drawn) | – | 5010 nM (active) |
| O=c1cnc2cnc(Oc3ccccc3)nc2n1Cc1ccc(F)cc1 | – | 2510 nM (active) |
| CCCCNC(=O)CCC(=O)Nc1ccc2nc(N3CCOCC3)cc(C)c2c1 | – | 25100 nM (active) |
| CN(Cc1ccco1)c1ncnc2ccc(-c3ccccc3Cl)cc12 | – | 3160 nM (active) |
| Nc1nc(Cl)cc(N2CCOCC2)n1 | – | inactive |
| COc1ccccc1CNc1ccnc(-c2ccccc2Cl)n1 | – | 1580 nM (active) |
| COCOc1cc(OC)ccc1C(=O)/C=C\c1ccc2c(c1)OCO2 | – | 100 nM (active) |
| CN1CCN(S(=O)(=O)c2cc([N+](=O)[O-])ccc2N2CCCCCC2)CC1 | – | 631 nM (active) |
| Cc1nn(C)c(C)c1CNC(=O)c1cnn2c1NC(c1ccccc1)CC2C(F)(F)F (stereo not drawn) | – | inactive |
| CCOC(=O)c1c2ccc(OCC(=O)N/N=C/c3ccc(Cl)cc3)cc2n2ccccc12 | – | 2510 nM (active) |
| Clc1ccc(CSc2nccn2Cc2ccccc2)cc1 | – | 224 nM (active) |
| C=CC[C@H](N)C(=O)O | – | inactive |
| C/C(=N/S(=O)(=O)c1ccc(Cl)c(Cl)c1)OCC(C)(C)C | 58.8% [at 11.4 µM] | – |
| COc1cccc(-c2cc(C(F)(F)F)nc(N3CCOCC3)n2)c1 | – | 25100 nM (active) |
| CC(C)N(C(=O)CSc1nc2ccccc2n1-c1ccccc1)C(C)C | – | 7940 nM (active) |
| COc1cc(OC)c(C#N)c(S(=O)(=O)Cc2ccccc2)c1 | – | 1260 nM (active) |
| CC(=O)OC[C@H]1O[C@@H](O/N=C\[C@@H](C)[C@H](OCc2ccccc2)C(C)C)[C@H](OC(C)=O)[C@@H](OC(C)=O)[C@H]1OC(C)=O | 12.9% [at 11.4 µM] | – |
| CCOc1ccccc1C1C(C#N)=C(N)Oc2n[nH]c(CC)c21 (stereo not drawn) | – | 6310 nM (active) |
| COc1ccccc1C1(CC(=O)Nc2nccs2)CCOC(C(C)C)C1 (stereo not drawn) | – | 1580 nM (active) |
| CCCNC(=S)Nc1ccc(Br)cc1 | – | 7940 nM (active) |
| CN1CCN(c2ncc3nc(-c4cc(F)cc(F)c4)c(=O)n(C4CC4)c3n2)CC1 | – | inactive |

| Structure (SMILES) | activity, negative = inhibition | AC50 |
| --- | --- | --- |
| CCOc1ccc(NC(=O)c2ccc(OC)cc2)cc1 | – | inactive |
| CCC(=O)Nc1nonc1-c1nc2ccccc2n1N(C(=O)CC)C(=O)CC | – | inactive |
| O=C(c1[nH]o[n+](=O)c1C(=O)c1csc2ccccc12)c1csc2ccccc12 | – | 1000 nM (active) |
| COc1ncc2ncc(=O)n(Cc3cccs3)c2n1 | – | inactive |
| Nc1ccccc1CCCC(=O)O | -13.9% [at 11.4 µM] | – |
| C[N+](C)(C)CCCCCC[N+](C)(C)C | – | inactive |
| Cc1nn(C)c(C(=O)NNC(=S)Nc2ccc(Cl)cc2)c1[N+](=O)[O-] | – | inactive |
| Cc1ccc(NC(=O)NCCCc2ccccc2)cc1 | – | 2510 nM (active) |
| Cc1ccc(S(=O)(=O)NNc2ccccc2)cc1 | – | 2820 nM (active) |
| CCOC(=O)C1=C(C)N=C2c3ccccc3C(=O)C2C1c1ccc(C)cc1 (stereo not drawn) | – | 1000 nM (active) |
| COc1ccc(O[C@H]2C=C[C@@H](c3ccccc3)O[C@H]2COC(=O)CC/C(C)=N/O[C@@H]2O[C@H](COC(C)=O)[C@H](OC(C)=O)[C@H](OC(C)=O)[C@H]2OC(C)=O)cc1 | – | 1580 nM (active) |
| Cc1ccc2cc(C(=O)O)c(C)nc2c1 | – | inactive |
| CCOc1c(Cl)cc(C(=O)Nc2ccccc2-c2ccccc2)cc1Cl | – | 2510 nM (active) |
| Cc1ccc(C)c(S(=O)(=O)NC(C)C(=O)Nc2ccc(-c3nc4ccccc4s3)cc2)c1 (stereo not drawn) | – | inactive |
| O=C(c1cnccn1)N1CCC2(CC1)CN(Cc1nccs1)C2 | – | inactive |
| CC(C)NC(=O)CSc1nnc(C2CC2)n1-c1ccccc1 | – | inactive |
| CN(Cc1ccco1)c1ncnc2ccc(-c3ccccc3C(F)(F)F)cc12 | – | 3160 nM (active) |
| CSCC[C@H](NC(=O)c1nn(C)c(=O)c2ccccc12)c1nc2ccccc2[nH]1 | – | 14100 nM (active) |
| CCCOc1ccc(C(=O)NNC(=S)NC(=O)c2cc(-c3ccccc3)nc3ccccc23)cc1 | – | inactive |
| COc1cc(C)nc(N2CCCC(C(=O)Nc3cc(Cl)ccc3OC)C2)n1 (stereo not drawn) | – | 126 nM (active) |
| c1ccc(CNc2ccnc(-c3cccnc3)n2)cc1 | – | 2510 nM (active) |
| O=C(CCN1CCc2ccccc2C1)Nc1ccc(F)cc1 | – | 7940 nM (active) |
| COC(=O)Nc1ccc2[nH]cc(CCNC(C)=O)c2c1 | – | inactive |
| NCCSCCC(=O)O | 13.2% [at 11.4 µM] | – |

| Structure (SMILES) | activity, negative = inhibition | AC50 |
| --- | --- | --- |
| COC(=O)c1ccc(NC(=O)c2ccccc2NS(=O)(=O)c2ccccc2)cc1 | – | 3980 nM (active) |
| Cc1ccc(SCCCn2cnc3ccccc3c2=O)cc1 | – | 2240 nM (active) |
| Cc1cc(OC(=O)c2ccc(Cl)cc2)cc(=O)n1C | – | inactive |
| COc1ccc(CNc2ncncc2-c2ccccc2C(F)(F)F)c(OC)c1 | – | 1580 nM (active) |
| Cc1cc2c(nc1C)CCCN2C[C@H](O)CN1CCCc2nc(-c3ccc(Br)cc3)ccc21 | -41.3% [at 11.4 µM] and -36.7% [at 11.4 µM] | – |
| O=C(NC12CC3CC(CC(C3)C1)C2)N1CCN(c2nc(-c3ccccc3)cs2)CC1 | – | 2820 nM (active) |
| Cc1c(OCC(F)(F)F)ccnc1CSc1nc2ccccc2[nH]1 | – | 1580 nM (active) |
| CCCC[S@@](=N)(=O)CC[C@@H](N)C(=O)O | – | inactive |
| Cn1c(CNS(=O)(=O)c2ccc(Cl)cc2)n[nH]c1=S | – | inactive |
| CC(=O)N(O)CCCCCNC(=O)CCC(=O)N(O)CCCCCNC(=O)CCC(=O)N(O)CCCCCN | 10.1% [at 25.6 µM] | – |
| Cc1ccc(CONC(=O)/N=C/N(C)C)cc1 | – | 4470 nM (active) |
| C#CCN(C)Cc1ccccc1 | – | inactive |
| CCOc1ccc2ccccc2c1C(=O)N[C@@H]1C(=O)N2[C@@H]1SC(C)(C)[C@@H]2C(=O)O | – | inactive |
| CCOC(=O)c1cnc(-c2ccccc2)nc1Oc1ccc(Cl)cc1 | – | inactive |
| NCc1ccc(S(N)(=O)=O)cc1 | – | inactive |
| O=S(=O)(c1ccc(Cl)s1)N1CCc2ccccc2C1 | – | 708 nM (active) |
| CCOC(=O)c1ccc(Cl)c(NC(=O)c2ccc(-c3ccccc3)cc2)c1 | – | inactive |
| COc1cc(C)cc2c(-c3c(O)cc(O)c4c3C[C@H](C)N[C@@H]4C)cc(-c3cc(-c4c(O)cc(O)c5c4C[C@H](C)N[C@@H]5C)c4cc(C)cc(OC)c4c3O)c(O)c12 | -31.6% [at 11.4 µM] | – |
| CN[C@H]1[C@@H](O[C@@H]2[C@H](O[C@@H]3[C@@H](O)[C@@H](O)[C@@H](N=C(N)N)[C@@H](O)[C@@H]3N=C(N)N)O[C@H](C)[C@@]2(O)C=O)O[C@@H](CO)[C@@H](O)[C@H]1O | 13.4% [at 25.6 µM] | – |
| Cc1cccc(N2CCN(C(=O)CCCn3c(=S)[nH]c4cc5c(cc4c3=O)OCO5)CC2)c1C | – | 2820 nM (active) |
| COC(=O)[C@@]1(Cc2ccc(OC)cc2)[C@H]2c3cc(C(=O)N4CCCC4)n(Cc4cc(F)cc5c4OCOC5)c3C[C@H]2CN1C(=O)c1ccccc1 | – | 7940 nM (active) |
| COc1ccc(CNC(=O)/C=C/c2ccc(OCCCF)cc2)cc1 | – | inactive |
| N[C@@]1(C(=O)O)CN[C@H](C(=O)O)C1 | – | inactive |
| Cc1noc(C)c1-c1nccc(-n2ccnc2)n1 | – | 3980 nM (active) |

| Structure (SMILES) | activity, negative = inhibition | AC50 |
| --- | --- | --- |
| Cc1ccccc1-c1cncnc1Nc1ccccc1 | – | 3160 nM (active) |
| O=C(O)Cc1cccnc1 | 9.66% [at 11.4 µM] | – |
| CNCCC=C1c2ccccc2CCc2ccccc21 | – | inactive |
| COc1ccc(C2C(C(=O)N3CCOCC3)CCC(=O)N2c2ccc(OC)cc2)cc1 (stereo not drawn) | – | inactive |
| COc1ccc(COC(=O)N/N=C2/C[C@@H](O)[C@@H](O)[C@@H]3[C@H]4C(=O)N(c5ccc(F)cc5F)C(=O)[C@@H]4CC[C@@H]23)cc1 | -19.3% [at 11.4 µM] | – |
| CNc1ncncc1-c1ccccc1OC | – | inactive |
| CC(C)=CCC/C(C)=C/CO/N=C1/[C@H]2O[C@@H]2[C@@H](O)[C@H]2[C@H]1CCn1c(=O)n(Cc3cc4c(cc3Cl)OCO4)c(=O)n12 | 9.01% [at 11.4 µM] | – |
| O=C(O)c1c(Br)c(Br)c(Br)c(Br)c1C1c2ccc(O)cc2Oc2cc(O)ccc21 | -94.3% [at 11.4 µM] | – |
| COc1cccc(-c2nccc(NC3CCNCC3)n2)c1 | – | inactive |
| NC(=O)c1ccc(NC(=O)C2CCCO2)cc1 (stereo not drawn) | – | inactive |
| O=C(O)CNC(=O)c1ccccc1O | 26.9% [at 11.4 µM] | – |
| C=CCNC(=O)/C(=C\C=C\c1ccccc1)NC(=O)c1ccc(OCCCC)cc1 | – | 14100 nM (active) |
| COC(=O)c1cc(OC)c(OC)cc1NC(=S)N1CCCCC1 | – | 6310 nM (active) |
| COC(=O)c1cc(OC)c(OC)cc1NC(=O)CSc1ccccc1 | – | 3160 nM (active) |
| C[C@@]12CCC(=O)C=C1CC[C@H]1[C@@H]2[C@@H](O)C[C@]2(C)[C@@H]1CC[C@@]2(O)C(=O)COC(=O)C1CCCC1 | -27.7% [at 11.4 µM] | – |
| O=C1CCC(c2ccccc2)=NN1c1nc2ccccc2s1 | 6.12% [at 11.4 µM] | – |
| c1cncc(-c2nccc(NCc3cccs3)n2)c1 | – | 7940 nM (active) |
| O=C(O)/C(=C\c1ccccc1)Cc1ccccc1 | -14.2% [at 11.4 µM] | – |
| COc1ccccc1CN1CCCC2(CCNCC2)C1 | – | inactive |
| O=C(c1cccc(F)c1)N1CCC2(CC1)CCN(c1cccc(-c3ccccc3)c1)CC2 | – | inactive |
| COc1ccc(-c2csc(NC(=O)CCn3cnc4ccccc4c3=O)n2)cc1OC | – | 2820 nM (active) |
